Sampled rows, rich in hits. Any-hit rate of the full collection: about 2.4%.
D2 ag-1 = human D2 receptor agonism in beta-arrestin assay; AID 624465; P14416; 0.084% of 360,000 active; activation, % (test concentration not listed); DiscoveRx PathHunter D2 beta-arrestin, luminescence, 90 min; 100% = 57 uM dopamine signal; in the data active means activation above about 40%; inconclusive means between about 15% and that limit
Target sequence (P14416 whole entry, looked up): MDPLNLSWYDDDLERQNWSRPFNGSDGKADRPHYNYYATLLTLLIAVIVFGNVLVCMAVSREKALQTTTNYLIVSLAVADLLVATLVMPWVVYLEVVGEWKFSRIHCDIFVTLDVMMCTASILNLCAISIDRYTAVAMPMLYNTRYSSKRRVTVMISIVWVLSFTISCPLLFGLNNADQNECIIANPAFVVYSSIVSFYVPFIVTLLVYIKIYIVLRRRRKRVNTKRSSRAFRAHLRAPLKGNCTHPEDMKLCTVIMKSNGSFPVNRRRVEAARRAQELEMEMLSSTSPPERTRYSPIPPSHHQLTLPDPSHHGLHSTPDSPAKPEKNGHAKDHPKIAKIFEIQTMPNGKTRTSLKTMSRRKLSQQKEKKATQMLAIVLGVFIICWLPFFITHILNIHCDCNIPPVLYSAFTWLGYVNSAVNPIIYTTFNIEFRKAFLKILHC
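Agonist mode: compounds alone added to overnight-plated D2 PathHunter cells for 90 min at 37 C, with 57 uM final dopamine (EC100) defining full response. Beta-arrestin recruitment detected by chemiluminescent reagent, read after 1 h at ambient temperature.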
D2 PAM-1 = positively modulates the human D2 dopamine receptor allosterically | HEK293 T-REx D2, calcium flux, EC20 dopamine potentiation | AID 485347 | potentiation, % at 10 µM | P14416 | 0.34% of 340,000 active;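 active means potentiation over 3 SD above the plate norm, cut at about 30% in these data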; further: 0% is about no effect
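Potentiation of an EC20 dopamine calcium response is measured in a force-coupled, tetracycline-inducible Hek293 Trex D2 line. Compound-only kinetic reads over 180 s flag agonists before dopamine addition.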
D2 antag = D2 dopamine receptor (human) antagonism; P14416; HEK293 TREx D2 cells, calcium flux, dopamine EC80; inhibition, % at 10 µM; 2% of 340,000 active; in the data active means inhibition above about 30%; inactive means below that, where a call was filed; further: 0% is about no effect
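Measurement of antagonist activity uses fluorescent calcium dye in inducible HEK293 T-REx D2 cells: 10 s baseline, compound addition with 180 s read, EC80 dopamine addition with a further 180 s read.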
D2 ag-2 = agonists of human D2 dopamine receptor | HEK293 T-REx D2 cells, calcium flux agonist mode | activation, % at 2 µM | 0.53% of 340,000 active;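 active means activation over 3 SD above normal in the single-dose calcium agonist read, cut at about 30% in these data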; further: 0% is about no effect
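In this primary screen, compounds producing a positive calcium signal within 180 s of addition to tetracycline-induced, force-coupled HEK293 Trex D2 cells are flagged; cells are dye-loaded with a no-wash calcium kit beforehand.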
D2 PAM-2 = potentiates the human D2 dopamine receptor allosterically. P14416. DiscoveRx D2 beta-arrestin cells, luminescence, 90 min; 100% = 57 uM dopamine signal. potentiation, % (no concentration beside the values). 0.23% of 360,000 active. AID 624464; in the data active means potentiation above about 50%; inconclusive means mostly about 30% to 49%
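D2 cells co-treated with compound plus 50 nM dopamine (EC20) for 90 min at 37 deg C to detect potentiation. Beta-arrestin recruitment was read as enzyme-fragment luminescence after 1 h at ambient temperature. Full response was set by 57 uM dopamine.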
Numbers without * were called inactive; ? = inconclusive; · = no result shown.

SMILES	D2 ag-1	D2 PAM-1	D2 antag	D2 ag-2	D2 PAM-2
COc1ccc(Cl)cc1NC(=O)CSc1nnc(COc2ccccc2)n1N	-5	-19	54*	-1	-44
CCCCc1ccc(NC(=S)N2CCN(c3ncccn3)CC2)cc1	-1	17	-4	0	-2
CCc1cc2c(COC(=O)CCNS(=O)(=O)c3cccc(C(F)(F)F)c3)cc(=O)oc2cc1O	0	7	4	0	-2
O=C(CSc1ncc(-c2ccccc2)nn1)NCc1ccco1	-1	-4	18	0	-5
CCOc1cccc(/C(O)=C2/C(=O)C(=O)N(Cc3cccnc3)C2c2ccco2)c1 (stereo not given)	-3	-3	-8	1	-5
Cc1cccc(S(=O)(=O)NCCc2cn3ccccc3n2)c1	4	-5	32*	-2	-6
Cc1cc(NC(=O)CSc2nnc(-c3ccccc3)o2)no1	1	·	·	·	-3
Cc1nn(Cc2ccc([N+](=O)[O-])cc2)c(=O)n1-c1c(F)cccc1F	1	-1	37*	0	-8
CCNC(=O)C1(C)CCN(C(=O)c2ccc(F)c(Cl)c2)C1 (stereo not given)	-2	·	·	·	0
Cc1ccc(-c2nnc3ccccc3c2C(=O)Nc2ccccc2F)cc1	·	1	·	0	·
CN(C(=O)CN1CCN(c2cnn(-c3ccccc3)c(=O)c2Cl)CC1)C1CCS(=O)(=O)C1 (stereo not given)	-2	-4	33*	0	7
COc1ccc(N2CCN(CCCNC(=O)C3CCCN(S(=O)(=O)c4c(C)n[nH]c4C)C3)CC2)cc1 (stereo not given)	-1	22	6	0	-8
CCN(CC)C(=O)c1ccc(C)c(Br)c1	0	-6	31*	0	1
COc1ccc2ccccc2c1CNC(C)CCc1ccccc1 (stereo not given)	5	-16	30*	20	-23
COC(=O)c1ccccc1N(C)S(=O)(=O)c1cc2c3c(c1)CC(=O)N3CCC2	·	-1	·	0	·
COCCCn1c(C)cc(C(=O)COC(=O)CCc2nc3ccccc3c(=O)[nH]2)c1C	7	-2	31*	1	1
O=C(C1CC1)N1CCc2cc(Br)cc(S(=O)(=O)NCCN3CCOCC3)c21	0	-16	40*	0	-9
Cc1ccccc1OCc1nc2ccccc2c(=O)n1/N=C/c1cn[nH]c1-c1ccccc1	-2	-2	57*	0	8
COc1ccc(CCC(=O)NNC(=O)Nc2cccc(Cl)c2)cc1	1	5	-8	0	-5
CCOc1ccc(N(C(=O)CNC(=O)c2cccs2)C(C(=O)NCC2CCCO2)c2ccc(OC)c(OC)c2)cc1 (stereo not given)	2	-3	5	0	-8
CCC(C)N1C(=O)/C(=C/c2c(NCCCOC(C)C)nc3c(C)cccn3c2=O)SC1=S (stereo not given)	-3	20	25	34*	-3
O=C(NCc1ccccc1)C(=O)Nc1nc(C23CC4CC(CC(C4)C2)C3)cs1	-4	2	32*	0	-23
CC(CNc1ccccc1O)C(=O)O (stereo not given)	?	5	-1	0	68*
O=C(NCCCN1CCN(c2ccccc2F)CC1)c1sc2ncccc2c1-n1cccc1	·	-26	·	·	·
Cc1c(Cl)cccc1NC(=O)CN1CCN(CCO)CC1	1	13	31*	0	-6
SMILES	D2 ag-1	D2 PAM-1	D2 antag	D2 ag-2	D2 PAM-2
CCOc1cc(/C=C2\SC(=S)N(Nc3ccccc3)C2=O)ccc1O	-9	9	35*	8	-27
CN(C(=O)c1ccc(S(=O)(=O)N(C)C)cc1)c1ccc2ccccc2c1	-3	3	-12	-2	-3
O=C(CCc1nnc2n(Cc3ccc(F)cc3)c(=O)c3ccccc3n12)NCCN1CCOCC1	1	0	-27	0	-7
COc1cc(C(=O)O/N=C(\N)c2ccncc2)cc(OC)c1OC	14	-9	13	-1	84*
O=C(Nc1cc(Cl)cc(Cl)c1)N1CCCN(Cc2ccccc2)CC1	2	-25	87*	0	-32
O=C(CSc1ncccn1)NC(=O)c1ccccc1	-6	34*	-10	1	8
CC(=O)Nc1ccc(NC(=O)c2ccc([N+](=O)[O-])cc2Cl)cc1	0	-15	16	3	-2
CCCc1nc2ccc(NC(=O)NCCC(=O)OCC)cc2c(=O)n1Cc1cccc(Cl)c1	0	4	-16	0	3
CC1=Nc2ccccc2/C1=C\c1sc(Nc2ccc(C)cc2)nc1O	-1	-26	61*	0	-41
CCN(CC(=O)NCc1ccc(F)cc1)C(=O)/C=C/c1ccc(OC)c(S(=O)(=O)NC(C)C)c1	-2	-8	33*	-1	-7
CC1CCCN(C(=O)c2ccc3c(c2)OCO3)C1 (stereo not given)	-7	-1	6	0	-13
O=C(NNC(=S)Nc1ccccc1)c1ccncc1	-7	31*	-21	0	-10
COc1ccccc1NC(=O)C1CCCN1C(=O)NC1CCCCC1 (stereo not given)	-1	·	3	-1	-5
CCOC(=O)C1=C(C)NC(=O)NC1c1cc2c(cc1Br)OCO2 (stereo not given)	-3	51*	-11	0	-9
Cc1cccc(NC(=O)CSc2nnc(-c3cnccn3)n2Cc2ccco2)c1	-4	25	-12	0	-18
O=C(O)COc1ccccc1/C=C1\SC(=S)N(NC(=O)c2ccccc2O)C1=O	-3	-10	7	0	8
Cc1ccc(C)c(NC(=O)c2nn(C)c3c2CS(=O)(=O)c2ccccc2-3)c1	·	-3	·	0	·
Cc1cc(C)c(S(=O)(=O)NCc2ccccn2)c(C)c1	-2	9	0	-2	-3
COC(=O)C(CO)Nc1ncnc2onc(-c3ccc(F)cc3)c12 (stereo not given)	1	-8	16	-1	1
NC(=S)N=Nc1c(O)n(Cc2ccc(Br)cc2)c2ccccc12	-2	-3	1	0	52*
CC(=O)N(C(C)=O)N1C(=O)c2cccc3c(N4CCOCC4)ccc(c23)C1=O	8	3	-3	9	-12
CCCCC[n+]1ccn(-c2nc3ccccc3nc2[N-]S(=O)(=O)c2ccc(C)cc2)c1	-2	-2	38*	0	-10
O=C(COC(=O)CCNS(=O)(=O)c1ccccc1)Nc1ccc(OC(F)F)cc1	0	26	50*	0	0
CC(=O)Nc1cc2cc(NS(=O)(=O)c3ccc(C)cc3)ccc2oc1=O	-1	-9	-4	0	-7
CN(CCOc1ccccc1)CC(=O)Nc1ccc(Br)cc1F	0	0	53*	1	-8
CC12CN(Cc3ccccc3)CC(C)(CN(Cc3ccccc3)C1)C2=O	1	5	-9	1	-8
O=C(CCCCCN1C(=O)CCC1=O)Nc1ncn[nH]1	0	·	45*	2	0
Cc1cc(=O)oc2c(C)c(OCC(=O)NCCCN3CCOCC3)ccc12	-8	0	-14	0	-8
